The list is not random: actives were taken first. Their share in the collection is about 1.1%.
RXFP1 antagonist = RXFP1 (human) relaxin receptor antagonism | 0.59% of 350,000 active | activity change, negative = inhibition, % at 57.5 µM | Q9HBX9 | AID 1259400 | HEK293-RXFP1, relaxin-stimulated cAMP HTRF, 30 min; active compounds read low;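 active = activity change of -60% or lower, but not beyond a set lower limit; inconclusive = change between -60% and -40%, or beyond the set limit; inactive = change above -40%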; note: % is set by controls: 0 for no effect and ±100 for the full control effect
Target sequence (Q9HBX9 whole entry, looked up): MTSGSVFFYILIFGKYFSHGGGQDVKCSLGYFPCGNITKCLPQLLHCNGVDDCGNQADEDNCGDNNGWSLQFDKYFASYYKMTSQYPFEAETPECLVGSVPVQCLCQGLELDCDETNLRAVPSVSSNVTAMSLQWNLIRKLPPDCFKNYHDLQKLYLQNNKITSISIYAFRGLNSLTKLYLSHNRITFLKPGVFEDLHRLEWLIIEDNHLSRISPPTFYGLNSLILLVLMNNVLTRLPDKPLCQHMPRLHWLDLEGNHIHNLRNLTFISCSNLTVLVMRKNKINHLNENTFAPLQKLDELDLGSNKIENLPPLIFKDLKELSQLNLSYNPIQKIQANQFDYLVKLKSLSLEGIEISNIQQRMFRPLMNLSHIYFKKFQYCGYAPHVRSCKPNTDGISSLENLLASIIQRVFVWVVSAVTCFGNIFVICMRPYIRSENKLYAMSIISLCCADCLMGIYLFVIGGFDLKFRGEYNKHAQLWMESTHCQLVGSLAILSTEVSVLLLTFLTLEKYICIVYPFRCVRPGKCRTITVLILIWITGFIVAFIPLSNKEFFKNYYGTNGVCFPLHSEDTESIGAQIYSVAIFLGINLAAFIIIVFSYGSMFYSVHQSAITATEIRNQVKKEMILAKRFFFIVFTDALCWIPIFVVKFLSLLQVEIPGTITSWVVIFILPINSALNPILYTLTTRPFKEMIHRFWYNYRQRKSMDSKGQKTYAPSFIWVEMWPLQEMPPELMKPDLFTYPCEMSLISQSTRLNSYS
gsp agonist = gsp mutant agonism. AID 624287. Potency, µM (series often up to 76.9 µM), inactives show top-dose activation (cAMP increase), actives largely listed as activators. 0.13% of 340,000 active. gsp mutant cells, cAMP HTRF, 30 min; active = well fitted activation curve with a large enough effect; inconclusive = small, poorly fitted or top-dose-only effect, or another doubt; inactive = no such curve, though single readings can be large or run the other way; cell line not stated here;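 note: phosphodiesterase inhibitor Ro 20-1724 added with compounds to block cAMP breakdown; potency is the fitted concentration of half-maximal effect; nearly all actives have a fitted effect of over 60% in size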
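Cells stably selected in G418 were plated at 2000/well, grown 16-24 hr, then given compounds in DMSO with the PDE inhibitor […] (300 uM solution added) for 30 min at 37C; cAMP was read by HTRF.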
gsp antagonist = antagonists of gsp mutant (McCune-Albright syndrome) | 0.4% of 340,000 active | Potency, µM (titrated, usually from 76.9 µM), for inactives: at the highest dose activity change, negative = inhibition, most hits filed as inhibitors | gsp-mutant cells, cAMP HTRF, 30 min; calls by dose curve; cell line not stated here;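 note: intracellular cAMP measured with PDE inhibitor Ro 20-1724 present during compound exposure; potency is the fitted concentration of half-maximal effect; % is set by controls: 0 for no effect and ±100 for the full control effect; nearly all actives have a fitted effect of over 65% in size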
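HTRF cAMP read-out (cAMP-d2 plus anti-cAMP antibody-K in lysis buffer, 30 min RT). Before lysis, cells are exposed to compounds with […] for 30 min at 37C in DPBS containing Ca/Mg, BSA and Tween 20.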
a7 integrin act = activates integrin-mediated alleviation for muscular dystrophy; alpha7betagal myoblasts, beta-gal FDG fluorescence, 48 h; Potency, µM (titrated, usually from 38.3 µM), inactives show at the highest dose activation, actives largely listed as activators; 0.064% of 350,000 active; AID 624291;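 note: potency is the fitted concentration of half-maximal effect; 100% = response of the positive control SU9516; nearly all actives have a fitted effect of over 60% in size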
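alpha7betagal+/- myoblasts (passage 13, 250/well) treated 48 h at 37C with compounds at 1:260 dilution of DMSO stock. Lysed, then beta-galactosidase activity read as FDG fluorescence (ex 480/em 540) after 30 min, with pre-read for autofluorescence.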
RXFP1 ag = RXFP1 (human) receptor agonism | Q9HBX9 | HEK293T-RXFP1 cAMP TR-FRET, 30 min; response scale: percent of porcine relaxin response, buffer zero | Potency, µM (titrated, usually from 57.5 µM), without a hit: top-dose activation, actives largely listed as activators | 0.3% of 370,000 active; note: potency is the fitted concentration of half-maximal effect; % is set by controls: 0 for no effect and ±100 for the full control effect; nearly all actives have a fitted effect of over 60% in size
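HEK293T cells stably expressing RXFP1 were pretreated with the PDE4 inhibitor Ro 20174, exposed to compounds for 30 min at 37C, lysed, and cAMP was read by TR-FRET. Data normalized to buffer (basal) and 29 nM porcine relaxin (100%).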
S-ASM inh = human S-ASM enzyme inhibition | AID 504937 | 0.006% of 340,000 active | placental ASM, HMU-PC fluorogenic substrate, 60 min | P17405 | Potency, µM (series often up to 57.5 µM), without a hit: at the top dose activity change, negative = inhibition, hits mostly inhibitors; note: potency is the fitted concentration of half-maximal effect
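qHTS format. ASM enzyme prepared from human placenta hydrolyses the fluorogenic substrate HMU-PC0 (9 uM final) over 60 min at 37 °C after a 10 min compound preincubation.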
An asterisk follows results filed as active; [ ] = remark or other dose. Unless noted, calls come from the whole dose curve; as a rule, active = well fitted curve in the direction sought with a large enough effect; inconclusive = small, poorly fitted or top-dose-only effect, or another doubt; inactive = no such curve, though single readings can be large; an effect the other way counts as inactive or inconclusive.

What do the screens show for `CC(C)Cn1c(N)c(C(=O)CSc2ccccc2)c(=O)n(C)c1=O`?
RXFP1 antagonist: -13; gsp agonist: 7%; gsp antagonist: inconclusive; a7 integrin act: -43%; RXFP1 ag: 1%; S-ASM inh: 1%

What do the screens show for `CC(=O)O[C@@H]1CC2C3CCc4cc(OC(=O)c5ccccc5)ccc4C3CCC2(C)[C@H]1OC(C)=O` (some centres undefined)?
RXFP1 antagonist: -13

Results for CC(=O)N1CCc2cc(S(=O)(=O)NCCC(=O)N3CCc4ccccc4C3)ccc21 ?
RXFP1 antagonist: 1; gsp agonist: 13%; gsp antagonist: 40µM*; a7 integrin act: -47%; RXFP1 ag: 0%; S-ASM inh: -1%

Results for O=C(N/N=C/c1ccco1)c1cc(-c2cccc3ccccc23)n[nH]1 ?
RXFP1 antagonist: -13; gsp agonist: -7%; gsp antagonist: -3%; a7 integrin act: -5%; RXFP1 ag: 1%; S-ASM inh: -11%

How did CCCOc1ccccc1Cn1c(=O)sc2ccccc21 do in these assays?
RXFP1 antagonist: -62*; RXFP1 ag: 0%

What do the screens show for `CC1CCN(C(=O)C2CCCCN2S(=O)(=O)c2cccc([N+](=O)[O-])c2)CC1` (centres undefined)?
RXFP1 antagonist: -5; gsp agonist: -50%; gsp antagonist: 50µM*; a7 integrin act: 1%; RXFP1 ag: -2%; S-ASM inh: -3%

Results for Cc1ccc(Cn2c(C)c3cnn(CC(=O)N4CCN(c5ccc(F)cc5)CC4)c(=O)c3c2C)cc1 ?
RXFP1 antagonist: -24; RXFP1 ag: -2%

What do the screens show for `O=c1[nH]sc2cc(Cl)ccc12`?
RXFP1 antagonist: 19

Results for Cc1cccc(OCCn2c(-c3ccco3)nc3ccccc32)c1 ?
RXFP1 antagonist: -25; gsp agonist: 1%; gsp antagonist: 35µM*; a7 integrin act: -18%; RXFP1 ag: 1%; S-ASM inh: -16%

What do the screens show for `CCCc1nnc(NC(=O)c2nc(S(=O)(=O)Cc3cccc(C)c3)ncc2Cl)s1`?
RXFP1 antagonist: -36; gsp agonist: 9%; gsp antagonist: 28µM*; a7 integrin act: -11%; RXFP1 ag: -1%; S-ASM inh: -3%

How did C[C@@H]1CN([C@H](C)CO)C(=O)CCCn2nncc2CO[C@H]1CN(C)C(=O)c1ccc(N2CCN(C)CC2)cc1 do in these assays?
RXFP1 antagonist: 9; gsp agonist: -48%; a7 integrin act: -9%

How did COc1ccc(NC(=O)c2nc(S(=O)(=O)Cc3cccc(C)c3)ncc2Cl)c(OC)c1 do in these assays?
RXFP1 antagonist: -1; gsp agonist: 0%; gsp antagonist: inconclusive; a7 integrin act: -2%; RXFP1 ag: 0%; S-ASM inh: 2%

Results for CCOc1ccc(NC(=O)COC(=O)c2ccc(S(=O)(=O)N3CCOCC3)cc2)cc1 ?
RXFP1 antagonist: 8; gsp agonist: 8%; gsp antagonist: 3%; a7 integrin act: 3%; S-ASM inh: 1%

What do the screens show for `CCOC(=O)c1ccc(CN(Cc2ccc(F)cc2)S(=O)(=O)c2ccc(F)c(C(=O)Nc3cc(Cl)ccc3OC)c2)cc1`?
RXFP1 antagonist: 7; RXFP1 ag: 3%

How did Cc1ccc(CNC(=O)c2ccc3c(c2)NC(=O)C(N2CCOCC2)S3)cc1 (centres undefined) do in these assays?
RXFP1 antagonist: -62*; gsp agonist: 11%[15.4 µM]; gsp antagonist: -7%; a7 integrin act: 20%; RXFP1 ag: 0%; S-ASM inh: 1%

What do the screens show for `COc1cccc(NC(=O)c2oc3ccccc3c2NC(=O)C2CCCCC2)c1`?
RXFP1 antagonist: -3; RXFP1 ag: 1%

Results for CCCCNc1c(-c2ccc(OC)c(SC3CCCCC3)c2)nc2ccc(C)cn12 ?
gsp agonist: inconclusive; gsp antagonist: 32µM*; a7 integrin act: -46%; S-ASM inh: 337%

What do the screens show for `O=C(Nc1ccc(Cl)cc1)c1cc2nc(-c3ccc4c(c3)OCO4)cc(C(F)(F)F)n2n1`?
RXFP1 antagonist: 3; RXFP1 ag: 1%

How did CC[n+]1c(/C=C/Nc2ccccc2)sc2ccccc21 do in these assays?
RXFP1 antagonist: -7; gsp agonist: 10%; gsp antagonist: 45µM*; a7 integrin act: -42%; RXFP1 ag: 0%; S-ASM inh: 5%

Results for COc1ccc2[nH]c(CN3CCC(CO)(CCOc4ccccc4)CC3)c(C)c2c1 ?
RXFP1 antagonist: -71*; gsp agonist: -3%[15.4 µM]; gsp antagonist: 3%; a7 integrin act: -13%; RXFP1 ag: -2%; S-ASM inh: 1%

What do the screens show for `O=C(Nc1ccc2nc(SCC(=O)N3CCOCC3)sc2c1)c1cccc(Br)c1`?
RXFP1 antagonist: -98*; RXFP1 ag: 1%

How did COc1ccc2nc(NC(=O)c3nc(S(=O)(=O)Cc4ccccc4)ncc3Cl)sc2c1 do in these assays?
RXFP1 antagonist: inconclusive; RXFP1 ag: 0%

What do the screens show for `O=C(NCc1cccnc1)Nc1ccc(Cl)cc1`?
RXFP1 antagonist: 7; gsp agonist: 29%; gsp antagonist: 11µM*; a7 integrin act: 12%; RXFP1 ag: 1%; S-ASM inh: 1%

How did CCC(C(=O)Nc1ccccc1N1CCCC1)c1ccccc1 (centres undefined) do in these assays?
RXFP1 antagonist: -68*; gsp agonist: -38%; gsp antagonist: -29%; a7 integrin act: -18%; RXFP1 ag: 0%; S-ASM inh: -2%

How did O=C(NCC1CN(c2ccc(N3CCOCC3=O)cc2)C(=O)O1)c1ccc(Cl)s1 (centres undefined) do in these assays?
RXFP1 antagonist: 10

How did CCOc1ccc(N(CCCCO)C(=S)NC(=O)c2ccc(C)c(Br)c2)cc1 do in these assays?
RXFP1 antagonist: -90*; gsp agonist: -30%[15.4 µM]; gsp antagonist: inconclusive; a7 integrin act: 17%; RXFP1 ag: 0%; S-ASM inh: -2%

Screening results (PubChem)
